RE007 growth inh: less growth of the S. pombe RE007 Vpr strain. S. pombe RE007 Vpr strain, BacTiter-Glo ATP luminescence, 24 h. Potency, µM (top dose mostly 92.2 µM), for the others: at the highest dose activity change, negative = less growth, usual class: inhibitors. 0.21% of 360,000 active; active = well fitted falling curve with a large enough effect; inconclusive = small, poorly fitted or top-dose-only effect; inactive = no such curve, though single readings can be large or run the other way; also: nearly all actives have a fitted effect of over 50% in size
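Fission yeast strain RE007, carrying one chromosomally integrated HIV-1 vpr copy, was seeded at OD 0.01 in PMG+AL medium with 23 nL pinned compound. After 24 h at 30 °C and 99% humidity, viability was read by BacTiter-Glo luminescence.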
Sm TGR block: inhibitors of Schistosoma mansoni thioredoxin glutathione reductase. Q962Y6. purified TGR, DTNB reduction, TNB absorbance 405 nm. Potency, µM (series often up to 114 µM), for the others: top-dose activity change, negative = inhibition, usual class: inhibitors. 3% of 360,000 active; also: nearly all actives have a fitted effect of over 60% in size
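Kinetic colorimetric format: TGR-catalysed, NADPH-driven DTNB reduction monitored via TNB absorbance. Enzyme dispensed at 20 nM; compound exposure 15 min at room temperature before reaction start.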
LmPK inh: blocks Leishmania mexicana pyruvate kinase activity | Potency, µM (highest dose often 57.5 µM), inactives show at the top dose activity change, negative = inhibition, hits mostly inhibitors | 0.37% of 290,000 active | purified LmPK, Kinase-Glo ATP luminescence, 1 h
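ATP generated from ADP (0.1 mM) and PEP (0.5 mM) by 0.1 nM LmPK over 1 h at room temperature (pH 7.2 imidazole buffer) was detected by coupled luciferase luminescence. Values were normalized to uninhibited and no-enzyme wells.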
TbPYK inhibitor: blocks Trypanosoma brucei pyruvate kinase. Q57TT1. TbPYK enzyme, Kinase-Glo Plus ATP luminescence, 45 min. Potency, µM (highest dose often 76.8 µM), inactives show top-dose activity, negative = inhibition, most hits filed as inhibitors. 0.12% of 410,000 active. AID 624173; also: nearly all actives have a fitted effect of over 50% in size
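TbPYK + substrate in 50 mM TEA pH 7.2, 100 mM KCl, 10 mM MgCl2, 0.05% BSA, 0.01% Tween-20; cpd pinned; ADP 130 uM final; 45 min RT; Kinase-Glo Plus 10 min; luminescence endpoint.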
Giardia FBPA inh: blocks Giardia fructose-bisphosphate aldolase activity; A8B2U2; purified Giardia FBPA; Potency, µM (doses to about 59.6 µM), for the others: at the top dose activity, negative = inhibition, hits mostly inhibitors; 0.71% of 290,000 active; AID 2451; also: nearly all actives have a fitted effect of over 55% in size
Target sequence (A8B2U2 whole entry, looked up): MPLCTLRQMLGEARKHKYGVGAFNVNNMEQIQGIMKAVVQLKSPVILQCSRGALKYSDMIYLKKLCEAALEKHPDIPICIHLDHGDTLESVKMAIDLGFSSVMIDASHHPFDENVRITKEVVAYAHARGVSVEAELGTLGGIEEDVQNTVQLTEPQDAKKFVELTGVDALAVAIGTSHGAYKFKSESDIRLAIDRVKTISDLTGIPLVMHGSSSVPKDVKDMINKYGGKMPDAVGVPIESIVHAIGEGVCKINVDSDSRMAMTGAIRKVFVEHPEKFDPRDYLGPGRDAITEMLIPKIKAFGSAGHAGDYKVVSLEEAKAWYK
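40 nM FBPA preincubated 10 min at RT with compound (up to 57.5 uM final), then substrate plus GAPDH/TPI/NAD/arsenate coupling and diaphorase/resazurin added. Fluorescence read after 20 min at RT, 525/598 nm.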
* marks the source's active call; other numbers are inactive results; ? = inconclusive; . = not tested or not shown; ! = not active in a repeat; [ ] = another dose, or the depositor's remark. An excerpt weighted towards active compounds, which were near 3.3% of everything screened. Unless noted, calls follow the shape of the dose curve; as a rule, active = well fitted curve in the direction sought with a large enough effect; inconclusive = small, poorly fitted or top-dose-only effect, or another doubt; inactive = no such curve, though single readings can be large; an effect the other way counts as inactive or inconclusive. % is scaled to controls: 0 for no effect and ±100 for the full control effect; potency is read from the fitted curve at half-maximal effect.

SMILES	RE007 growth inh	Sm TGR block	LmPK inh	TbPYK inhibitor	Giardia FBPA inh
O=C(CC1C(=O)NCCN1CC(c1ccccc1)c1ccccc1)NC1CC1 (stereo unspecified)	0%	?	1%	0%	-19%
Cn1c(=O)c2c(nc(NN=C3CCCCC3)n2C)n(C)c1=O	-25%	13µM*	-15%[11.5 µM]	-2%	-28%
O=c1[nH]c(=S)n(C2CC2)c(O)c1/C=N/Nc1ccccc1	164%	20µM*	2%	-9%	?
NS(=O)(=O)c1ccc(-c2ccc(/C=C3\C(=O)Nc4ccccc43)o2)cc1	.	-27%	6%	.	13%
CC(C)COc1cccc(C(=O)NC(=S)Nc2cccc(NC(=O)c3ccccc3Cl)c2)c1	-2%	6%	3%	0%	0%
O=C(c1ccco1)[C@@H]1[C@@H]2C(=O)N(c3ccc(Br)cc3)C(=O)[C@@H]2C2c3ccccc3C=CN21 (stereo partly specified)	-23%	18µM*	0%	-5%	?
CS(=O)(=O)c1ccc(C(=O)OCC(=O)NC(=O)C2CCCCC2)cc1[N+](=O)[O-]	-9%	7.1µM*	0%	-9%	2%
CCOC(=O)C1CCN(S(=O)(=O)c2cccc(C(=O)Nc3ccccc3)c2)CC1	2%	-24%	-3%	-11%	.
CN(Cc1ccccc1C#N)S(=O)(=O)c1cccs1	-8%	7%	7%	-26%	-19%
COc1ccccc1C(OC(=O)c1cccs1)C(=O)NCc1ccco1 (stereo unspecified)	4%	13µM*	-3%	-10%	2%
Nc1ccc(C(=O)OCc2ccncc2)cc1[N+](=O)[O-]	-4%	-14%	1%	-2%	5%
O=C(CN1C(=O)CC(c2ccco2)Sc2ccccc21)NCC1CCCO1 (stereo unspecified)	-15%	13µM*	5%	-8%	-23%
COCCNC(=O)c1ccc(C(=O)C(=O)c2ccccc2)cc1	3%	-9%	1%	-8%	6%
COc1ccc(C(=O)NCCNc2ccccc2[N+](=O)[O-])cc1	0%	.	-13%	0%	-11%
O=C(NC(=S)NC1CCCCC1)c1ccc(F)cc1	?	28µM*	-1%	4%	.
CCOC(=O)Nc1ccc2c(c1)nc1n2CCN(CCOC)C1	12%	-15%	0%	3%	-19%
C1=C(c2ccccc2)CCN(c2ncnc3nc[nH]c23)C1	2%	50µM*	-2%	-5%	-10%
CNS(=O)(=O)c1ccc(-c2ccc(C=C3C(=O)NC(=O)NC3=O)o2)cc1	3%	?	-7%	?	-3%
CCOc1cc(C(=O)Nc2ccc(C(=O)NCCN(CC)CC)cc2)ccc1OCC(=O)N1CCOCC1	-9%	35µM*	.	-4%	.
CCn1c(-c2ccc3[nH]c(C)c(C)c3c2)n[nH]c1=S	-1%	17%	28µM*	?	0%
COc1ccc(N2CCN(S(=O)(=O)c3ccc4c(c3)NC(=O)CC(=O)N4)CC2)cc1	-7%	11µM*	8%	7%	.
CC(=O)n1cc(N(C(=O)CCl)c2ccc(C)cc2)c2ccccc21	4%	0.71µM*	7%	-1%	-1%
O=C(/C=C/c1ccco1)c1ccc(O)cc1	.	3.5µM*	10%	.	0%
Cc1ccc(C)c(NC(=O)CN2C(=O)C(C)(C)c3ccccc32)c1	.	0%	.	-2%	.
Cc1ccccc1C(=O)N/N=C/c1ccccn1	9%	-9%	-9%	5%	6%
SMILES	RE007 growth inh	Sm TGR block	LmPK inh	TbPYK inhibitor	Giardia FBPA inh
O=S(=O)(c1ccccc1)c1nc(-c2ccco2)oc1NCCCn1ccnc1	-4%	40µM*	2%	-12%	-27%
CC(=O)Nc1ccccc1-c1ccccc1[N+](=O)[O-]	3%	.	.	-1%	.
CN(Cc1ccco1)C(=O)CN1C(=O)NC2(CCCC2)C1=O	4%	.	.	6%	.
O=C1CC(N2CCN(c3ccccc3)CC2)C(=O)N1c1cccc(Cl)c1 (stereo unspecified)	-78%	?	3%	1%	-5%
Cc1ccccc1OCc1nc2ccccc2[nH]1	?	10%	18µM*	-2%	-13%
CCc1ccc(Nc2n[n+](-c3ccccc3)c(-c3cccc(C)c3)s2)cc1	-3%	-33%	.	-19%	.

Screening data from PubChem BioAssay.
